The list is not random: actives were taken first. Their share in the collection is about 3.3%.
AmpC detergent – inhibitors of E. coli AmpC beta-lactamase with detergent; Potency, µM (highest dose often 114 µM), usual class: inhibitors; AID 485294; AmpC hydrolysis of nitrocefin, absorbance 480 nm, 0.01% Triton; 370,000 tested, 0.041% active; further: nearly all actives have a fitted effect of over 25% in size
Target sequence (P00811 whole entry, looked up): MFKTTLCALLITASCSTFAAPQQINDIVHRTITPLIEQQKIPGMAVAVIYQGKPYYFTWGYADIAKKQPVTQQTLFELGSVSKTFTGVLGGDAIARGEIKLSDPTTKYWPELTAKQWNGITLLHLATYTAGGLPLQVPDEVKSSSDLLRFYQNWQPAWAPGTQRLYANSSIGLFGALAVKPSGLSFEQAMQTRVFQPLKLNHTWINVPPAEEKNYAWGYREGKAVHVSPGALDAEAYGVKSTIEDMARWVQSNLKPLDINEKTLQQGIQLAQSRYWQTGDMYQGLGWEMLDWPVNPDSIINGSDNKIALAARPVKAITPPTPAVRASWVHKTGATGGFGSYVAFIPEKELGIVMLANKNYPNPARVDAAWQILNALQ
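20 mM phosphate pH 7.0 + 0.01% (detergent screen) or 0.0001% Triton X-100; 5.3 nM AmpC reagent; cpd preinc 15 min RT; nitrocefin (800 uM stock) to start; A480 q20 s × 4 min; Activity was normalised to no-enzyme and no-compound control wells.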
SARS PLpro yeast – blocks SARS-CoV papain-like protease in a yeast assay; 330,000 tested, 0.19% active; S. cerevisiae expressing SARS-CoV PLpro, growth rescue; AID 485353; Potency, µM (doses to about 32.9 µM), hits mostly activators; calls by dose curve; further: nearly all actives have a fitted effect of over 55% in size
Tb PYK inh – T. brucei pyruvate kinase inhibition; 410,000 tested, 0.12% active; TbPYK enzyme, Kinase-Glo Plus ATP luminescence, 45 min; Q57TT1; Potency, µM (doses to about 76.8 µM), usual class: inhibitors; further: nearly all actives have a fitted effect of over 50% in size
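Luminescence from Kinase-Glo Plus, added after a 45-minute room-temperature reaction, served as the end-point read-out. The enzyme and substrate were preincubated with compound before ADP (130 uM final) initiated turnover. Concentration-effect curves came from normalized qHTS data.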
Sm TGR inh – S. mansoni TGR enzyme inhibition; Q962Y6; purified TGR, DTNB reduction, TNB absorbance 405 nm; Potency, µM (series often up to 114 µM), usual class: inhibitors; 360,000 tested, 3% active; AID 485364; further: nearly all actives have a fitted effect of over 60% in size
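First, TGR (20 nM dispensed) and NADPH were mixed with compound. Second, a 15 min room-temperature incubation followed. Third, further NADPH and then DTNB were added to start the reaction. Finally, TNB absorbance was monitored kinetically.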
AmpC no deterg – AmpC beta-lactamase inhibition without detergent; AID 485341; Potency, µM (top dose mostly 57.1 µM), actives largely listed as inhibitors; P00811; AmpC nitrocefin hydrolysis, absorbance 480 nm, 0.0001% Triton; 330,000 tested, 0.52% active; further: nearly all actives have a fitted effect of over 20% in size
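20 mM phosphate pH 7.0 + 0.01% (detergent screen) or 0.0001% Triton X-100; 5.3 nM AmpC reagent; cpd preinc 15 min RT; nitrocefin (800 uM stock) to start; A480 q20 s × 4 min; Activity was normalised to no-enzyme and no-compound control wells.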
RE007 growth inh – less growth of the S. pombe RE007 Vpr strain; S. pombe RE007 Vpr strain, BacTiter-Glo ATP luminescence, 24 h; Potency, µM (titrated, usually from 92.2 µM), most hits filed as inhibitors; 360,000 tested, 0.21% active; active means well fitted falling curve with a large enough effect; inconclusive means small, poorly fitted or top-dose-only effect; inactive means no such curve, though single readings can be large or run the other way; further: nearly all actives have a fitted effect of over 50% in size
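Fission yeast RE007 carrying one integrated HIV-1 vpr copy, seeded at OD 0.01 in PMG+AL medium with 23 nL pinned compound. Grown 24 h at 30 degrees; viability read by BacTiter-Glo luminescence after 5 min.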
Each line names hits and unclear results; the compound was inactive in the other large screens. Unless noted, the call rests on the fitted dose curve; in most records, active means well fitted curve in the direction sought with a large enough effect; inconclusive means small, poorly fitted or top-dose-only effect, or another doubt; inactive means no such curve, though single readings can be large; an effect the other way counts as inactive or inconclusive.

O=[N+]([O-])c1ccc(N/N=C/c2cccc(O)c2O)c(S(=O)(=O)N2CCOCC2)c1	AmpC no deterg 11µM (no result: Sm TGR inh)
O=C(/C=C/c1ccco1)N1CCN(C/C=C/c2ccccc2)CC1	Sm TGR inh 39.8µM
COc1ccc(S(=O)(=O)N2CC(=O)Nc3ccccc32)cc1F	Sm TGR inh 11.2µM
Cc1ccc(C)c(NC(=O)Cn2cc(S(=O)(=O)Cc3cccc(Cl)c3)c3ccccc32)c1	none (no result: SARS PLpro yeast, AmpC no deterg, RE007 growth inh)
COc1cc(OC)c(OC)cc1/C=N/Nc1nc2ccccc2[nH]1	none
O=C(Nc1ccc(Cl)cc1)c1cccc(N2C(=O)C3C4CCC(C4)C3C2=O)c1 (stereo not drawn)	none (no result: RE007 growth inh)
C/C(CC1CC(COCC(C)C)OC1=O)=N\Nc1nc(-c2ccccc2)cs1 (stereo not drawn)	Sm TGR inh 56µM, AmpC no deterg inconclusive
O=C(CSCc1ccc(F)cc1)N1CCc2c([nH]c3ccccc23)C1c1ccccc1 (stereo not drawn)	none (no result: SARS PLpro yeast, AmpC no deterg, RE007 growth inh)
Oc1ccc(NCc2ccccc2OCc2ccccc2F)cc1	AmpC detergent inconclusive, Tb PYK inh inconclusive, Sm TGR inh 20µM
Fc1cccc(Cl)c1-c1nnc2ccc(N3CCOCC3)nn12	none (no result: Tb PYK inh)
CCOC(=O)c1cc(S(=O)(=O)NCc2ccc(OC)cc2)[nH]n1	none (no result: SARS PLpro yeast, AmpC no deterg, RE007 growth inh)
Oc1ccc(N=C/C=C/c2cccc(Br)c2)cc1-c1nc2ccccc2s1	AmpC detergent inconclusive, Sm TGR inh 40µM
Cc1ccc(CNC(=O)c2cc(=O)c3cc(C)c(C)cc3o2)cc1	none (no result: SARS PLpro yeast, AmpC no deterg, RE007 growth inh)
O=[N+]([O-])c1cccc(N/N=C/c2cccc(O)c2O)c1	AmpC no deterg 16µM
C=CCSc1nc2ccccc2n2cnnc12	none
Brc1ccc(C2Nc3cccc4cccc(c34)N2)o1	SARS PLpro yeast inconclusive, Sm TGR inh inconclusive
Cc1ccc(/C=C/C(=O)OCC(=O)NCCN2C(=O)CSC2=O)o1	Sm TGR inh 25µM
CCOC(=O)C1=C(COC(=O)/C=C/c2ccc(C)o2)NC(=O)NC1C (stereo not drawn)	Sm TGR inh 22µM
CCN(CC)CCCNC(=O)C1CCN(S(=O)(=O)CC)CC1	none (no result: SARS PLpro yeast, AmpC no deterg, RE007 growth inh)
Cc1ccc(NC(=O)c2cnc(SCC(=O)N3CCOCC3)n(C)c2=O)cc1	none (no result: SARS PLpro yeast, AmpC no deterg, RE007 growth inh)
Cc1ccccc1NC(=O)C1Cc2ccccc2CN1C(=O)c1ccco1 (stereo not drawn)	Sm TGR inh 11.2µM
CCOC(=O)C1CCN(CC(=O)c2c(C)[nH]c3ccccc23)CC1	Tb PYK inh inconclusive, Sm TGR inh 35µM
CCOC(=O)C1=C(COC(=O)/C=C/c2ccccc2)NC(=O)NC1C (stereo not drawn)	AmpC detergent inconclusive
CSCCC(NC(=O)c1cccc([N+](=O)[O-])c1)c1nc2ccccc2[nH]1 (stereo not drawn)	AmpC no deterg 20µM
COc1ccc(/C=N/NC(=O)c2ccc(C)cc2)cc1CN1CCN(c2ccc(F)cc2)CC1	AmpC detergent inconclusive
NS(=O)(=O)c1ccc(NC(=O)C2Cc3ccccc3CN2C(=O)c2ccco2)cc1 (stereo not drawn)	Sm TGR inh 44.7µM
CC(C)(C)C(=O)Cn1c(=O)n(-c2ccc(Cl)cc2)c(=O)c2c3c(sc21)CCCC3	none (no result: SARS PLpro yeast, AmpC no deterg, RE007 growth inh)
Cc1oc(-c2ccc(Cl)cc2)nc1CS(=O)CC(=O)NCc1ccc2c(c1)OCO2 (stereo not drawn)	Sm TGR inh 14.1µM
Cc1ccc2c(C(=O)CN3CCCC(C)C3)c(C)[nH]c2c1 (stereo not drawn)	AmpC detergent inconclusive, Sm TGR inh 35µM
O=C(NCc1ccco1)C1CC(c2ccccc2C(F)(F)F)=NO1 (stereo not drawn)	Sm TGR inh 20µM
CCOc1ccc(C(=O)NC(=S)Nc2ccc(NC(=O)CC)cc2)cc1[N+](=O)[O-]	AmpC detergent inconclusive (no result: RE007 growth inh)
Cc1ccc2oc(C(=O)N(C)Cc3ccc(C)o3)c(C)c2c1	Tb PYK inh inconclusive, Sm TGR inh 2.24µM, RE007 growth inh inconclusive
